Compound activity from PubChem.
A selection: hits, their analogues and other compounds. The true share with any hit is near 3.7%.
BJeLR lethal: kills HRASV12-expressing BJeLR cells | BJeLR (HRASV12) viability, CellTiter-Glo ATP luminescence, 48 h | inhibition, % (test concentration not listed) | 300,000 tested, 0.17% active | AID 1554; in the data active means inhibition above about 50%; inconclusive means no clear call, values can overlap the other calls
Anthrax LF inh2: inhibitors of Bacillus anthracis lethal factor protease. P15917. multiplex microsphere protease cleavage assay, LF. inhibition, % at 10 µM. 360,000 tested, 0.12% active; further: plate controls were buffer without enzyme for full effect and enzyme alone for no effect
BoNT-A LC inh2: inhibitors of Botulinum neurotoxin A light chain protease | 360,000 tested, 0.17% active | multiplex microsphere protease substrate cleavage, flow cytometry | inhibition, % at 10 µM; further: plate controls were buffer without enzyme for full effect and enzyme alone for no effect
Bead autofluor: counter-screen for toxin protease inhibitors: compound fluorescence. compound autofluorescence counterscreen, microsphere flow cytometry; stronger effect = higher value. fluorescence intensity (concentration not given with the values). 360,000 tested, 3.1% active. AID 624483; in the data active means fluorescence intensity above about 16000; inconclusive means no clear call, values can overlap the other calls
BoNT F protease: blocks Botulinum neurotoxin F light chain protease; Multiplex microsphere protease cleavage assay, flow cytometry; inhibition, % at 10 µM; 360,000 tested, 0.22% active; in the data active means inhibition above about 35%, passing the limit was not always enough; inconclusive means no clear call, values can overlap the other calls; further: plate controls were buffer without enzyme for full effect and enzyme alone for no effect
BH1578 lux ind: inducers of Vibrio cholerae quorum light production without autoinducers. V. cholerae BH1578 lux reporter, luminescence, 6 h. 350,000 tested, 0.16% active. activation, % at 18.7 µM; in the data active means activation mostly above about 9.7%, no sharp cut-off; inconclusive means no clear call, values can overlap the other calls; inactive means mostly below about 3.7%
* = called active by the depositor; i = inactive; ? = inconclusive; / = no result shown. Unless noted, no stated cut-off is given here; in the data, active means inhibition above about 30%; inconclusive means no clear call, values can overlap the other calls; inactive means below that.

SMILES | BJeLR lethal | Anthrax LF inh2 | BoNT-A LC inh2 | Bead autofluor | BoNT F protease | BH1578 lux ind
COc1ccc(CCCNC(=O)C2Cc3c(-c4cccc(NC(C)=O)c4)ccnc3O2)cc1 (stereo not given) | / | -4.2 | -0.4 | 3982 | -2.2 | -0.3
N/C(=N\OC(=O)c1ccc(Cl)cc1)c1ccccn1 | 22.1 | 0.4 | ? | 21717* | 8.4 | 0.7
Oc1ccc(C=NCC2COc3ccccc3O2)cc1 (stereo not given) | -22.4 | -0.1 | 1.9 | 20126* | -0.7 | -0.9
CNC(=O)COC(=O)c1cc2c(C)nn(-c3ccc(F)cc3)c2s1 | 0.3 | -0.6 | -1.2 | 16925* | -3.1 | -0.4
C/C(=N\NC(=O)C(C)Oc1ccc([N+](=O)[O-])cc1)c1ccccn1 (stereo not given) | 29.4 | -5.3 | ? | 24747* | -3.7 | 0.9
COc1ccc(-c2nnc3ccc(SCC(=O)NCC4CCCO4)nn23)cc1 (stereo not given) | -14.4 | -2.2 | -6.0 | 25334* | -10.7 | -0.2
COc1ccc([C@H]2CN(c3ccc(OC)cc3)C(=O)[C@@H]2CC(=O)Nc2ccccc2)cc1 | / | -7.3 | -0.2 | 3872 | -3.8 | -0.6
O=C(c1cccc(S(=O)(=O)NCc2ccccc2)c1)N1CCN(c2ccccc2Cl)CC1 | / | -8.9 | -0.6 | 2910 | -5.7 | i
COc1ccc(N(C(=O)c2ccco2)S(=O)(=O)c2cc(Cl)c(Cl)cc2Cl)cc1 | -9.5 | -5.9 | -1.4 | 23813* | -5.6 | i
CCC(=NCc1cccnc1)c1c(O)n(Cc2ccccc2)c(=O)[nH]c1=O | / | -0.8 | 2.7 | 19069* | 1.8 | 3.0
CCCNC(=O)N(C)C[C@@H]1Oc2cc(C#CC(C)(C)O)ccc2S(=O)(=O)N([C@H](C)CO)C[C@H]1C | / | -8.2 | -0.8 | 3482 | -4.5 | -1.0
Cc1ccc(S(=O)(=O)N(CC(O)CN2CCCCC2)c2ccccc2)cc1 (stereo not given) | 6.1 | -1.9 | -0.1 | 5832 | -12.2 | /
CCOc1cc([C@H]2[C@@H]3CCCC[C@]3(O)CCN2CC(=O)NCc2ccco2)ccc1O | -4.8 | -7.2 | 0.0 | 22611* | -2.1 | i
O=C(Cc1ccc(-c2ccccc2)cc1)NCc1ccccc1 | 63.7* | 1.4 | 1.8 | 9994 | 11.3 | -0.1
CCn1c(SCc2cccc(C(F)(F)F)c2)nnc1-c1ccco1 | -1.5 | -4.7 | -1.5 | 22937* | -0.9 | i
C/C(=N\NC(N)=O)c1ccccc1 | -0.3 | 3.9 | 0.3 | 4823 | -4.4 | i
C[C@H](CO)N1C[C@H](C)[C@@H](CN(C)Cc2ccc(C(=O)O)cc2)Oc2ncc(Br)cc2C1=O | / | 1.9 | 0.0 | 2923 | -2.3 | i
Cc1ccc([C@H]2N[C@]3(CCCN(Cc4ccco4)C3=O)[C@H]3C(=O)N(C)C(=O)[C@@H]23)cc1 | / | -8.3 | -0.6 | 3621 | -9.3 | -0.1
Cn1c(Cc2ccccc2)nnc1SCC(=O)c1ccc(Br)s1 | -23.6 | -3.2 | -2.1 | 23767* | -4.4 | i
Nc1ncnc2c1ncn2[C@@H]1O[C@H](C(=O)NCCCN2CCCC2=O)[C@@H](O)[C@H]1O | / | 1.5 | 0.1 | 4186 | -2.2 | /
CCCCn1nnnc1C(c1cc2ccccc2o1)N(C)Cc1ccccc1 (stereo not given) | / | -7.6 | -0.3 | 5204 | -3.4 | /
O=C(CC[C@H]1O[C@@H](n2ccc(=O)[nH]c2=O)[C@H](O)[C@@H]1O)N1CCN(Cc2cccc3ccccc23)CC1 | / | -1.2 | -1.0 | 5780 | -15.5 | /
O=C(OCCN1C(=O)c2ccccc2C1=O)c1cc(S(=O)(=O)N2CCOCC2)ccc1F | -1.8 | -1.5 | -0.5 | 4603 | 9.2 | i
CCOC(=O)c1oc2cccc(O)c2c1CN(Cc1ccccc1)C(C)=O | 11.0 | 0.6 | ? | 20279* | -0.5 | i
O=S1(=O)N[C@@H](Cc2ccccc2)COc2ccc(Cl)cc21 | / | 3.7 | -0.3 | 3783 | 0.7 | -0.4
SMILES | BJeLR lethal | Anthrax LF inh2 | BoNT-A LC inh2 | Bead autofluor | BoNT F protease | BH1578 lux ind
COc1c2ccccc2nn1C(C)C | / | -5.8 | -0.5 | 6441 | -0.4 | /
COC(=O)c1cnc(SC)nc1C | -12.9 | -0.5 | ? | 20134* | 0.0 | i
CCC(C)NCCOCCOc1ccccc1-c1ccccc1 (stereo not given) | -8.5 | -5.0 | -0.4 | 23087* | -4.6 | i
COc1ccc(C2C(C#N)=C(N)Oc3cc(O)ccc32)cc1Cl (stereo not given) | 4.4 | 2.7 | 0.5 | 4572 | 35.3* | i
O=C(CSc1nnc(-c2cccnc2)n1Cc1ccco1)Nc1cccc(O)c1 | -3.2 | -1.1 | -0.6 | 4548 | -3.8 | -0.2
CC1CCN(C(=O)CSc2nc3ccccc3s2)CC1 | -3.4 | 1.1 | 1.3 | 23396* | -0.5 | 5.3
